High-throughput results as filed in PubChem BioAssay.
Cruzain Triton = blocks cruzain activity in presence of Triton detergent; P25779; purified cruzain, Z-FR-AMC fluorescence, 0.01% Triton; Potency, µM, actives largely listed as inhibitors; actives 0.43% (n = 200,000); AID 1478; further: nearly all actives have a fitted effect of over 40% in size
Target sequence (P25779 123-467 limits assumed): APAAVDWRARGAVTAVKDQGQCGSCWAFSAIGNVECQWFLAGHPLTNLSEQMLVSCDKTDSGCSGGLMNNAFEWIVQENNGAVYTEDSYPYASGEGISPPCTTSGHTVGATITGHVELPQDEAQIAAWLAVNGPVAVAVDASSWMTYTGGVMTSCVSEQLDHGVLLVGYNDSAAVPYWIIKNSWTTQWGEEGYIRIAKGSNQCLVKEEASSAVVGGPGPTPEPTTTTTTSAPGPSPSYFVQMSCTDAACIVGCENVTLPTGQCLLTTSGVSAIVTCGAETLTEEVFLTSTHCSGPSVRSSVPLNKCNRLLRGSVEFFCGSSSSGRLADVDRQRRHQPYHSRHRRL
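Compounds were screened in titration against cruzain (1.5 nM) with 0.01% Triton X-100 to counter colloidal aggregation. Activity was the AMC fluorescence increase over 60 s after adding 2 uM Z-FR-AMC at pH 5.5.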
Cruzain noTriton = cruzain (T. cruzi) inhibition without detergent. actives 2.3% (n = 200,000). P25779. purified cruzain, Z-FR-AMC fluorescence, no detergent. Potency, µM, actives largely listed as inhibitors; further: nearly all actives have a fitted effect of over 40% in size
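Detergent-free condition (0.00005% Triton X-100) in acetate buffer pH 5.5 with DTT. 1.5 nM enzyme and compound were pre-mixed 15 min, then 2 uM Z-FR-AMC substrate added; reaction progress from fluorescence change between first and third reads (60 s).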
A number is an active result; . = inactive; ? = inconclusive; ! = repeats disagree. Only some compounds are listed: those with a hit (about 2.4% of all), similar ones and a draw of the others. The call rests on the fitted dose curve; in most records, active means well fitted curve in the direction sought with a large enough effect; inconclusive means small, poorly fitted or top-dose-only effect, or another doubt; inactive means no such curve, though single readings can be large; an effect the other way counts as inactive or inconclusive.

SMILES	Cruzain Triton	Cruzain noTriton
C=CCn1c(SCC(=O)Nc2nccs2)nnc1-c1cc2cccc(OC)c2o1	.	25.1µM
Cc1ccc(Nc2sc(C(=O)c3ccc(F)cc3)c(N)c2S(=O)(=O)c2ccc(C)cc2)cc1	.	?
O=C(NCCCO)C(=O)NCC(c1ccc2c(c1)OCO2)N1CCOCC1 (stereo not given)	.	.
COc1ccc(NC(c2ccc(F)cc2)c2nnc(-c3ccccc3Cl)o2)cc1Cl (stereo not given)	.	?
COc1ccc(NC(=O)c2sc3cc(C(F)(F)F)cnc3c2-c2cccs2)cc1	.	.
COc1cc(-c2noc(-c3ccc(NCc4cccnc4)c([N+](=O)[O-])c3)n2)cc(OC)c1OC	.	?
Cc1ccccc1CN1c2ccccc2-c2nc(SCC(=O)c3ccc(Cl)cc3)ncc2S1(=O)=O	.	.
Cc1ccccc1NC(=S)NC(=O)c1cc(-c2ccccc2)nc2ccccc12	.	?
O=C1CN(C(=O)CSc2nnc(-c3ccccc3)n2Cc2ccc3c(c2)OCO3)c2ccccc2N1	28µM	13µM
O=C(NCCc1ccccc1)c1cccs1	.	.
COc1ccc(CNC(=O)c2cccn2-c2nnc(N3CCCC3)s2)c(OC)c1	.	.
CC(=O)N1CCN(c2nc(-c3ccco3)c3c(c2C#N)CC(C)(C)SC3)CC1	.	?
COc1cc(NC(=O)COC(=O)CNC(=O)c2ccc(C)cc2)c(C)cc1[N+](=O)[O-]	13µM	13µM
CCOc1ccc(NCc2nc3ccccc3n2CCOc2ccc(C)cc2)cc1	.	.
Cc1ccc(-c2nnn(CC(=O)N(Cc3cccs3)C(C(=O)NC3CCCC3)c3ccco3)n2)o1 (stereo not given)	.	.
O=C(Cn1cnc2c(cnn2-c2ccc(Cl)cc2)c1=O)NC1CCCCC1	.	10µM
O=C(Nc1ccc2nc(-c3ccco3)c(-c3ccco3)nc2c1)NC1CC1	8.9µM	2.5µM
CCCCOc1ccc(CNC(=O)NS(=O)(=O)c2ccc(OCC)cc2)cc1	.	20µM
FC(F)(F)c1ccc(Cl)c(N/N=C/c2ccc(N3CCOCC3)s2)c1	.	10µM
Cc1ccc2c(CC(=O)Nc3ccc(S(=O)(=O)N4CCCCC4)cc3)coc2c1	.	25µM
Cc1ccc(/C(N)=N/OC(=O)c2cc(-c3ccccc3)nc3ccccc23)cc1	.	.
CC(=O)c1ccc2c(c1)Nc1ccccc1S2	.	25.1µM
Cc1ccc(N=Nc2c(O)ccc3cc(S(=O)(=O)O)ccc23)cc1	.	?
O=C(NCCCO)Nc1ccc2nc(-c3ccco3)c(-c3ccco3)nc2c1	13µM	7.9µM
COc1ccc(NC(=O)Cn2cc(S(=O)(=O)N3CCN(c4ccccc4F)CC3)c3ccccc3c2=O)cc1Cl	.	7.94µM
SMILES	Cruzain Triton	Cruzain noTriton
O=C(Nc1cccc(Cl)c1Cl)c1ccc2c(c1)N(Cc1cccc(Cl)c1)C(=O)c1ccccc1S2(=O)=O	.	3.98µM
[ClH+][Cu][ClH+].[Cu].[OH2+]c1ccc2ccccc2c1CN1CCCCC1.[OH2+]c1ccc2ccccc2c1CN1CCCCC1	.	.
Cc1ccc(NC(=O)c2noc3c2CC(C(C)(C)C)CC3)cc1 (stereo not given)	.	13µM
Cn1ncc2c(N3CCN(c4ccccc4Cl)CC3)ncnc21	.	.
Cc1ccc(S(=O)(=O)c2cn(CC(=O)Nc3ccccc3)c3cc4c(cc3c2=O)OCO4)cc1	.	1µM
C=CCN1C(=O)/C(=C\c2ccc(Cl)cc2)N=C1SCC(=O)NC1CCCCC1	.	10µM
Nn1cnnc1N/N=C\c1ccc(-c2ccccc2[N+](=O)[O-])o1	20µM	.
CCCCn1c(CCCNC(=O)c2cccc(C)c2)nc2ccccc21	.	.
CS(=O)(=O)N1CCN(c2ccccc2NC(=O)c2ccc(-c3ccc(Cl)cc3Cl)o2)CC1	.	3.16µM
COC(=O)c1cc(OC)c(OC)cc1N	.	.
CCOc1ccccc1CNC(=O)CCn1c(=O)c2cccn2c2ccc(F)cc21	.	.
COc1ccc2c(c1)OC1(O)COc3cc(OC)c(OC)cc3C1=C2 (stereo not given)	.	.
C=CC=O	.	.
CCN(CC)c1ccc(/C=C2\CCC(/C=C(\C#N)C(=O)Nc3ccccc3F)=C2N2CCOCC2)cc1	.	?
Cc1cc(C(=O)CN2C(=O)NC3(CCCc4ccccc43)C2=O)c(C)n1Cc1ccco1 (stereo not given)	.	?
CCN(Cc1ccccc1)C(=O)Cn1c(=O)n(-c2cccc(C)c2)c(=O)c2c1c1cc(OC)ccc1n2C	.	.
COc1ccccc1CNc1ccnc(-c2ccoc2)n1	.	.
CCCCCCCCC/C=C/CC1CC(=O)OC1=O (stereo not given)	.	?
COc1ccc(C2CC(=O)c3cc(-c4nc(-c5ccc(Cl)cc5)c(C)s4)c(=O)[nH]c3C2)cc1 (stereo not given)	.	.
O=C(CN1C(=O)c2ccccc2C1=O)Nc1ccc2c(c1)OCO2	.	.
CN(Cc1ccco1)c1ccnc(-c2ccoc2)n1	.	.
Cc1ccc(C(=O)c2c(C)oc3c2C(=O)C(=O)c2ccccc2-3)cc1	.	?
COc1cccc(-c2ccc3c(N)c(C(=O)c4ccc(Br)cc4)sc3n2)c1	.	7.9µM
O=c1[nH]c(/C=C/c2ccccc2[N+](=O)[O-])nc2ccccc12	.	.
Cc1ccnc(N/C=C(\C#N)c2nc(-c3cccc(Br)c3)cs2)c1	?	25.1µM
SMILES	Cruzain Triton	Cruzain noTriton
Cc1ccc(C(=O)N(Cc2ccc(N(C)C)cc2)CC2CCCO2)cc1 (stereo not given)	.	.
CCOC(=O)c1c(NC(C)=O)c2c3c(sc2n1Cc1cc(C)ccc1C)CCCC3	.	.
Cc1ccc(Cn2c(C(=O)O)c(CNC3CCCCCC3)c3ccc(C)cc32)cc1	.	?
Cc1ccc(C(=O)Nc2ccc3c(c2)N(C)C(=O)c2ccccc2S3)cc1	.	.
Cc1cc(OCC(=O)Nc2ccc(C(=O)OC3CCCCC3)cc2)cc(C)c1Cl	.	.
Oc1oc(-c2ccco2)nc1C=Nc1ccccc1	.	.
COc1ccccc1N1CCN(c2nc(-c3ccc(C)cc3)nc3ccccc23)CC1	.	.
COc1ccc(C2C(C(=O)Nc3ccc(C)cc3C)=C(C)Nc3nc(SC)nn32)cc1OC (stereo not given)	.	.
O=c1c(-c2cccc(Cl)c2)nc2cncnc2n1Cc1ccccc1Cl	.	.
O=C(/C=C/c1ccc(F)cc1)Nc1nc2ccccc2[nH]1	.	10µM
COc1cc2oc(=O)cc(-c3ccc(-c4ccc(C)cc4)cc3)c2c(OC)c1OC	.	.
Cc1ccccc1Cn1c(SCc2ccc(C(=O)NCCc3ccccc3)cc2)nc2ccncc21	.	.
CCNC(=O)COc1ccc(Br)cc1Cl	.	.
Cc1ccccc1Nc1sc(C(=O)c2ccc(F)cc2)c(N)c1C(=O)NCCc1ccccc1	.	?
COC(=O)CSc1nc(N)c(C#N)c(-c2ccco2)c1C#N	.	.
COc1ccc(/C=C(\C#N)C(=O)Nc2cc(S(=O)(=O)N3CCCCC3)ccc2N2CCCCC2)cc1	.	3.98µM
Cc1ccccc1Nc1c(-c2ccc(Br)cc2O)nc2sccn12	.	20µM
Cn1cccc1C(=O)N1CCC2(CCCN(c3ccccn3)C2)CC1	.	.
COC(=O)c1c(NC(=O)COC(=O)[C@@H](NS(=O)(=O)c2ccc(C)cc2)C(C)C)sc2c1CCC2	.	16µM
CN(C)S(=O)(=O)c1ccc(C(=O)Nc2nnc(SCc3cccc4ccccc34)s2)cc1	.	?
C=CCC(C)(Nc1ccccc1)C(=O)OCC (stereo not given)	.	.
Cc1ccc(Nc2sc(C(=O)c3ccccc3)c(N)c2S(=O)(=O)c2ccccc2)c(C)c1	.	10µM
CCS(=O)(=O)c1cccc(C(=O)Nc2ccc(-c3nc4ccccc4s3)c(O)c2)c1	.	.
